# SNCA expr inhib = inhibitors of alpha-synuclein (SNCA) gene expression; HEK-293 SNCA-luciferase knock-in, luminescence, 24 h; Potency, µM (titrated, usually from 57.2 µM), actives largely listed as inhibitors; 140,000 tested, 0.17% active; AID 1671194; note: nearly all actives have a fitted effect of over 45% in size
# hNpr1 antagonist = human Npr1 receptor antagonism; HEK293 hNpr1 GloSensor cGMP, ANP-stimulated luminescence; Potency, µM (series often up to 46.3 µM), most hits filed as inhibitors; AID 1347048; P16066; 76,000 tested, 1.6% active; calls by dose curve; note: nearly all actives have a fitted effect of over 60% in size
#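 HEK293 cells stably expressing human Npr1 and cGMP GloSensor pGS-40F, loaded 2 h with 2% GloSensor reagent, given compound 30 min at room temperature. Luminescence read before and 20 min after 0.1 nM hNppA.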
# NIH3T3 tox = cytotoxic compounds in NIH 3T3 cells. Potency, µM (titrated, usually from 96.7 µM), usual class: inhibitors. 94,000 tested, 4.3% active. NIH 3T3 viability, CellTiter-Glo ATP luminescence, 48-72 h; note: nearly all actives have a fitted effect of over 55% in size
#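 ATP-dependent luminescence (CellTiter-Glo) served as the viability signal for NIH 3T3 cells treated with compound for 48 or 72 hr at 37 °C.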
# Luciferase inh = blocks purified firefly luciferase enzyme activity. P08659. purified P. pyralis luciferase, luminescence, biochemical. Potency, µM (top dose mostly 115 µM), usual class: inhibitors. 76,000 tested, 2.5% active. AID 1347043; note: nearly all actives have a fitted effect of over 65% in size
#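 Inhibitors were tested against purified firefly luciferase in a biochemical, low-substrate format (both substrates at 10uM) and luminescence measured with a CCD imager.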
# SNCA viab count = cell viability loss counter-screen; AID 1671193; Potency, µM (series often up to 57.1 µM), usual class: cytotoxic; HEK-293-SNCA-luc viability, GF-AFC fluorescence, 24 h; 150,000 tested, 0.12% active; note: nearly all actives have a fitted effect of over 30% in size
#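 HEK-293-SNCA-luc cells (1500/well) plated 24 h, then exposed 24 h to a dilution series; GF-AFC added 30 min at 37C, fluorescence 405/540 nm; normalised to medium-only and DMSO wells, Hill fit.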
# HEK293 tox = kills HEK 293 cells; Potency, µM (titrated, usually from 115 µM), actives largely listed as inhibitors; HEK 293 viability, ATP luminescence (CellTiter-Glo), 48-72 h; 94,000 tested, 6.6% active; note: nearly all actives have a fitted effect of over 60% in size
#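 ATP-coupled CellTiter-Glo luminescence served as viability read-out, recorded 10 min after reagent addition at room temperature. HEK 293 cells, 250 cells/well, had been incubated with pintool-transferred compound for 48 or 72 hr at 37 degree Celsius.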
# NPR1 antag cnf = hNpr1 antagonism, confirmation assay; HEK293 hNpr1 cGMP GloSensor luminescence, ANP-stimulated; shares compounds with hNpr1 antagonist; Potency, µM (top dose mostly 57.6 µM), actives largely listed as inhibitors; 1,400 tested, 76% active; calls by dose curve; note: nearly all actives have a fitted effect of over 70% in size
# NPR2 antag = antagonizes human Npr2, subtype selectivity check; shares compounds with hNpr1 antagonist; HEK293 hNpr2 GloSensor cGMP luminescence, CNP-stimulated; Potency, µM (titrated, usually from 57.6 µM), usual class: inhibitors; 1,400 tested, 67% active; AID 1347046; calls by dose curve; note: nearly all actives have a fitted effect of over 70% in size
# Target sequence (P20594 whole entry, looked up): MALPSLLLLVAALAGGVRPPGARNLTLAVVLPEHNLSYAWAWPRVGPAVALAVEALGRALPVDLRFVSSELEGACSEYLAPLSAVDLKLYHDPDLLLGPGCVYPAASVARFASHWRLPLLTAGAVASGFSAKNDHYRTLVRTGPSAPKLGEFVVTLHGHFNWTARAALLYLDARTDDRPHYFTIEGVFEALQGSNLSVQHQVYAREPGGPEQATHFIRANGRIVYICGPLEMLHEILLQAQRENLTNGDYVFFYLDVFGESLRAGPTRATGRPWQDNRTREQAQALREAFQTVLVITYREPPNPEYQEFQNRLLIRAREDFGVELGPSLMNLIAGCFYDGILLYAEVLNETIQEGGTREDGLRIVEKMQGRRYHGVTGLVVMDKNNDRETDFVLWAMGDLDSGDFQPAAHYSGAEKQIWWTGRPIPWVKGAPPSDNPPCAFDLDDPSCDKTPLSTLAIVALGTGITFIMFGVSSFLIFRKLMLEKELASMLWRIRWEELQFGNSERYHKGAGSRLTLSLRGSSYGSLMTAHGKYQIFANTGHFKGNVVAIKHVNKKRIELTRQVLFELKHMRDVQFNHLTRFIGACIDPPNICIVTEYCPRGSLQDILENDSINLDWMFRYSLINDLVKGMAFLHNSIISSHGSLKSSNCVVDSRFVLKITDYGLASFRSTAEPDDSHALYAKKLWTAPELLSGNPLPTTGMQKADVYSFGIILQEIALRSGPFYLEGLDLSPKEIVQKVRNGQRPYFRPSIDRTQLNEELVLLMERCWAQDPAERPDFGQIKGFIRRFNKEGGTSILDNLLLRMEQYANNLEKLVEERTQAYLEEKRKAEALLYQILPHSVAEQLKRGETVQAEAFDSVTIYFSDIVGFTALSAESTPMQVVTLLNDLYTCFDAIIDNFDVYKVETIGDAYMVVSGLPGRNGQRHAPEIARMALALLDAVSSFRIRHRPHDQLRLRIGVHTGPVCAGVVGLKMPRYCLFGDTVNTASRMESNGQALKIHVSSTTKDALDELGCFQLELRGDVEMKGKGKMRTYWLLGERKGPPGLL
# FLuc counter = FLuc enzyme inhibition, Npr1 counter-screen. Potency, µM (top dose mostly 57.6 µM), actives largely listed as inhibitors. shares compounds with hNpr1 antagonist. purified FLuc enzyme, luminescence, Km substrate. AID 1347047. 1,400 tested, 0.7% active
# GloSensor ctrl = control cell line activity, Npr1 antagonist counter-screen | HEK293 GloSensor cGMP, SNP-stimulated, luminescence | Potency, µM (doses to about 57.6 µM), hits mostly inhibitors | AID 1347051 | shares compounds with hNpr1 antagonist | 1,400 tested, 69% active; calls by dose curve; note: nearly all actives have a fitted effect of over 70% in size
# Numbers stand for hits; 0 = inactive; ? = inconclusive; - = no result shown. The list is not random: actives were taken first. Their share in the collection is about 7.4%. Unless noted, calls come from the whole dose curve; as a rule, active = well fitted curve in the direction sought with a large enough effect; inconclusive = small, poorly fitted or top-dose-only effect, or another doubt; inactive = no such curve, though single readings can be large; an effect the other way counts as inactive or inconclusive.
SMILES,SNCA expr inhib,hNpr1 antagonist,NIH3T3 tox,Luciferase inh,SNCA viab count,HEK293 tox,NPR1 antag cnf,NPR2 antag,FLuc counter,GloSensor ctrl
CC1=NS(=O)(=O)N(C)C=C1C(=O)OCc1nc(-c2ccc(Br)cc2)no1,0,10µM,?,0,?,?,11µM,14µM,0,11µM
CCCCNC(=O)c1cccc(-c2cc(N3CCN(C)CC3)nc(N)n2)c1,?,?,0,0,0,?,?,0,0,?
O=C(NC1CCCCC1)N1CCC(c2noc(-c3ccccc3)n2)C1 (stereo not given),?,18µM,?,0,0,?,27µM,?,0,27µM
O=C1OCC(c2ccccc2)=C1Cc1ccccc1,-,-,-,-,0,-,-,-,-,-
CC(C)n1c(CN2CCC3(CCCN(C)C3=O)C2)nc2ccccc21 (stereo not given),0,0,0,0,0,0,-,-,-,-
CCC(C)NC(=O)N1CC(Oc2ccc(-c3noc(C4CCOCC4)n3)cc2)C1 (stereo not given),?,7.9µM,?,0,0,?,5.4µM,6.1µM,0,4.8µM
CC1=NS(=O)(=O)N(C)C=C1C(=O)OCc1nc(-c2ccccc2F)no1,0,?,0,0,0,0,?,?,0,?
Cc1nn2c(c1-c1ccccc1Oc1ccccc1)N(C(=O)COc1ccccc1)CCC2,0,?,?,0,0,79µM,31µM,22µM,0,?
O=C(NCC1CC1)C1(CCO)CCN(c2ncccn2)C1 (stereo not given),0,-,0,-,0,0,-,-,-,-
COc1ccc(-c2noc(CC3CCN(C(=O)CCCc4ccccc4)CC3)n2)cc1,0,?,?,0,0,28µM,17µM,19µM,0,19µM
O=C(c1cccs1)N1CCC2(CC1)CC(Cc1ccc(F)cc1)CCO2 (stereo not given),0,11µM,?,0,0,?,27µM,27µM,0,27µM
CCC(c1cccs1)N1C(=O)[C@H]2CN(S(=O)(=O)c3ccc(Cl)cc3)C[C@H]2C1=O (stereo not given in full),0,0,0,0,0,?,-,-,-,-
CC(=O)Nc1ccc(NC(=O)Cn2ccn3nc(-c4ccccc4)c(CO)c3c2=O)cc1,0,0,0,0,0,?,-,-,-,-
Cc1ccc(S(=O)(=O)NC[C@H]2O[C@H](Cc3cc(-c4cccc(O)c4)on3)CC[C@@H]2O)cc1,?,?,?,0,0,?,?,?,?,?
O=C(CSc1nc2c(c(=O)n1-c1ccccc1)SCC2)Nc1ccc(-c2ccccc2)cn1,-,-,-,-,0,-,-,-,-,-
CCC(=O)N1CCc2sc(C(=O)N3CCN(c4cccc(Cl)c4)CC3)cc2C1,0,10µM,?,0,0,?,19µM,19µM,0,17µM
CNC(=O)[C@@H]1CNC[C@H]1c1nc(COC)no1,0,0,0,0,0,0,-,-,-,-
CC(C)CNC(=O)N1CC(Oc2ccc(-c3noc(C4CCOCC4)n3)cc2)C1,?,14µM,?,0,0,?,4.8µM,5.4µM,0,4.3µM
O=C(Nc1cccc(C(F)(F)F)c1)O[C@@H]1CO[C@H]2[C@@H]1OC[C@@H]2n1nnnc1-c1ccccc1,0,0,0,0,0,0,-,-,-,-
COCCNc1cc(-c2ccc(Cl)cc2)nc2c(C)noc12,0,0,?,0,0,?,-,-,-,-
O=C(CC1CCCC1)N1CCCCCC1c1nc(-c2cccnc2)no1 (stereo not given),0,0,0,0,0,?,-,-,-,-
O=C(NCc1cccnc1)[C@@H]1C[C@@H](O)CN1C1CCN(C(=O)CCC2CCCC2)CC1,0,0,0,0,0,0,-,-,-,-
O=C(NC1CC(c2cc(N3CCC(O)C3)ncn2)C1)c1ccoc1 (stereo not given),0,0,0,0,0,0,-,-,-,-
CC(C)S(=O)(=O)N1CC(Oc2ccc(-c3noc(C4CCOCC4)n3)cc2)C1,0,2.2µM,0,0,0,?,11µM,12µM,0,11µM
COc1ccc(OCC(=O)N2CCC(Cc3nc(-c4ccc(OC)cc4)no3)CC2)cc1,0,10µM,14.1µM,0,?,12.6µM,10.9µM,13.7µM,0,12.2µM
SMILES,SNCA expr inhib,hNpr1 antagonist,NIH3T3 tox,Luciferase inh,SNCA viab count,HEK293 tox,NPR1 antag cnf,NPR2 antag,FLuc counter,GloSensor ctrl
COc1cccc(-c2cc(C3CCN(S(=O)(=O)c4ccc(C(C)=O)cc4)CC3)[nH]n2)c1,0,14µM,?,0,0,?,24µM,24µM,0,24µM
F[C@@H]1CN(Cc2ccc(C(F)(F)F)cc2)C[C@@H]1OCc1nc2ccccc2[nH]1,?,28µM,?,0,?,79µM,40µM,40µM,0,40µM
CC(C)(C)C(=O)NC[C@H]1O[C@H](Cc2cc(-c3ccc(F)cc3)on2)CC[C@@H]1O,0,?,0,0,0,?,?,?,20µM,?
O=C(NC1CCN(Cc2ccccc2)CC1)c1cc2n(n1)CC(c1ccc(Cl)cc1)OC2 (stereo not given),?,10µM,?,0,0,?,19µM,17µM,0,12µM
O=C(N1CC(Oc2ccc(-c3nc(-c4ccccc4)no3)cc2)C1)C1(c2ccccc2)CC1,0,?,?,0,0,22µM,?,22µM,0,22µM
COc1ccccc1CN1CCC2(CC1)CC(C(=O)O)N(C(C)=O)C2 (stereo not given),?,0,0,0,0,0,-,-,-,-
Cc1ccc(S(=O)(=O)Cc2noc([C@@H]3C[C@@H](O)CN3CC3CCCCC3)n2)cc1,0,0,?,0,0,?,-,-,-,-
O=C(Nc1ccc(Cl)cc1)c1nc2c(o1)CCN(Cc1cccc(F)c1)CC2,0,7.9µM,?,0,0,?,11µM,16µM,0,11µM
COc1ccc(NC(=O)Cn2cccc2-c2nc(-c3ccc(OC)c(F)c3)no2)cc1,0,0,0,0,0,0,-,-,-,-
O=C(C1CC1)N1CC(Oc2ccc(-c3noc(C4CCOCC4)n3)cc2)C1,0,10µM,?,0,?,?,9.7µM,11µM,0,9.7µM
COc1cccc(CCC(=O)N2CCC(Cc3nc(-c4ccc(F)cc4)no3)CC2)c1,0,11µM,?,0,0,?,14µM,17µM,0,11µM
CN(C(=O)c1cnc2n[nH]c(-c3ccccc3)c2n1)c1ccccc1,?,16µM,?,0,?,?,31µM,31µM,0,20µM

# From PubChem BioAssay
